Screens (PubChem)
DAX1 inh-1: blocks DAX1 repression of SF-1 activated StAR promoter. HEK293T StAR-luciferase reporter, SF-1/DAX-1 repression relief. inhibition, % at 6.8 µM. 370,000 tested, 1.1% active;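 active means inhibition above the mean over all tested compounds plus 3 SD, cut at about 3.6% in these data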;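 further: 0% = DAX-1 cells with DMSO and 100% = cells lacking DAX-1 with DMSO; higher inhibition means more luminescence from relief of DAX-1 repression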
hgDAF12 agonist: hgDAF-12 agonism, primary luciferase screen; HEK293 GAL4-hgDAF12 UAS-luciferase reporter, agonist luminescence; normalized to butyrate control; activation, % at 6.8 µM; 370,000 tested, 1.8% active; AID 687014;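 active means activation above a cutoff set at the mean of all screened compounds plus 3 SD, cut at about 10% in these data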;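 further: 0% = DMSO wells and 100% = sodium butyrate wells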
ssDAF-12 act: S. stercoralis DAF-12 activation, primary screen. activation, % at 6.8 µM. HEK293 ssDAF-12/GRIP1 lit1-tk-luc reporter, luminescence; % of 3 µM dafachronic acid response. 370,000 tested, 1% active;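 active means activation above the mean over all tested compounds plus 3 SD, cut at about 0.9% in these data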;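 further: 0% = DMSO-only wells and 100% = 3 µM delta7-dafachronic acid wells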
hcDAF12 agonist: H. contortus DAF-12 activation, primary screen. HEK293 hcDAF-12 lit1-tk-luc reporter, luminescence; 0% DMSO, 100% Δ7-dafachronic acid. activation, % at 6.8 µM. 370,000 tested, 1.4% active;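 active means activation above the mean of all tested compounds plus 3 SD, cut at about 5.5% in these data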;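 further: 100% = response to 3 µM Δ7-dafachronic acid high control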
DAX1 inh-2: inhibits human nuclear receptor DAX1; 340,000 tested, 0.99% active; HEK293 Gal4-DAX1 luciferase reporter, luminescence; AID 504766; inhibition, % at 6.75 µM; P51843;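 active means inhibition above the mean over all tested compounds plus 3 SD, cut at about 4.2% in these data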;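 further: 0% = DAX1-transfected cells with DMSO and 100% = empty-vector control cells with DMSO; inhibition shows as a rise in luminescence from relieved DAX1 repression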
Target sequence (P51843 207-470 limits assumed): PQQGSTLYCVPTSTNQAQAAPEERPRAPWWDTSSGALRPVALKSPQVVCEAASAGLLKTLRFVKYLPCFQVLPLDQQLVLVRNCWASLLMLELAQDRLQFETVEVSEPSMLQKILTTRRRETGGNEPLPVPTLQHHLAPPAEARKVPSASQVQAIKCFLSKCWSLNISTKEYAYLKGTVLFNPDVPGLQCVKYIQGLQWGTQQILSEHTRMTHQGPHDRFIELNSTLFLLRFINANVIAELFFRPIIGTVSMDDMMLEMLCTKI
hgDAF12 ag: confirmation of H. glycines DAF-12 agonists | HEK293 GAL4-hgDAF12 luciferase reporter, agonist mode; percent of butyrate response | AID 743050 | activation, % at 6.8 µM | 3,300 tested, 80% active | shares compounds with hgDAF12 agonist;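 active means mean activation over triplicate wells above the hit cutoff derived from the earlier primary screen, cut at about 11% in these data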;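 further: 0% = DMSO low control and 100% = 2 mM sodium butyrate high control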
LXRb DAF12 ctr: counter-screen for DAF-12 agonists: agonists of human LXR-beta | HEK293 Gal4-LXR luciferase reporter, 24 h | 3,300 tested, under 10 active | activation, % at 6.8 µM | shares compounds with hgDAF12 agonist;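 active means mean activation of the triplicate above a set limit carried over from the primary screen, none filed active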
Active calls of the source: *; nt = no result shown. Only some compounds are listed: those with a hit (about 4.1% of all), similar ones and a draw of the others.

SMILES | DAX1 inh-1 | hgDAF12 agonist | ssDAF-12 act | hcDAF12 agonist | DAX1 inh-2 | hgDAF12 ag | LXRb DAF12 ctr
N/C(=N\NC(=O)c1cccs1)c1cc2cc(Cl)ccc2oc1=O | 3 | 19* | -2 | 5 | 0 | 2 | 0
Cc1ccc(NC(=O)COC(=O)c2cccnc2)cc1 | 0 | -1 | -2 | 0 | 0 | nt | nt
CC1CCN(C(=S)NCCc2ccccc2)CC1 | 2 | 14* | 0 | 3 | 1 | 11* | 1
CC(=O)NCCC(=O)Nc1nc(-c2c[nH]c3ccccc23)cs1 | 0 | 5 | 0 | 5 | 3 | nt | nt
COc1ccc(-c2ccc(C(=O)Nc3ccc(Cl)cc3)c3occc23)c(C)c1 | 2 | 18* | -1 | 0 | nt | 8 | 0
CCn1cnc2cc(NC(=O)c3ccc(C)cc3)ccc21 | 2 | 14* | 1 | 2 | 1 | 11* | 0
O=C(Nc1ccc(Cl)cc1)NC1CCCCC1 | 2 | 10 | -1 | 2 | 2 | nt | nt
Cc1cccc(-c2nsc(SCC(=O)NCC3CCCO3)n2)c1 (stereo not given) | 1 | 18* | -2 | 0 | -1 | 2 | 0
O=c1cc(CCl)[nH]c2nc3ccccc3n12 | 0 | -2 | 0 | -1 | -1 | nt | nt
O=C(c1ccccc1)c1cnc(-c2ccccc2)s1 | 3 | 16* | 0 | 3 | 9.3* | 18* | 1
Cc1nn(-c2ccccc2)c(N)c1N=Nc1ccc2ccccc2c1 | 3 | 23* | 1 | 3 | 2 | 18* | 1
COc1ccc(C2CC(=O)C(c3cccc(F)c3)=CN2Cc2ccccc2)cc1 (stereo not given) | -1 | 1 | -1 | -2 | nt | nt | nt
CCCCCCCCN1C(=O)[C@@H](CC(=O)NCCCOC)C[C@@]2(C(=O)OC)C1=C[C@H](C(C)C)O[C@@H]2C1CC1 | -1 | -1 | -1 | -2 | nt | nt | nt
CC(C=NNc1ccc([N+](=O)[O-])cn1)=Cc1ccccc1 | 3.7* | 17* | 0 | 3 | 7.5* | 17* | 1
CC(C)n1nnnc1C1(C)CCCCC(=O)N1Cc1cccc(C(F)(F)F)c1 (stereo not given) | 1 | 8 | 0 | -2 | nt | nt | nt
CC1(C(=O)OCC(=O)c2c[nH]c3ccccc23)CC1(Cl)Cl (stereo not given) | 2 | 14* | 1.6* | 5 | 1 | 15* | 0
CN(Cc1ccc(F)cc1)C(=O)CCc1nnc(-c2ccccc2)o1 | 0 | 8 | 0 | 2 | 1 | nt | nt
O=C(Nc1ccc2c(c1)OCCO2)c1ccc(Cl)cc1 | 2 | 15* | 1 | 5 | 2 | 15* | 1
CNc1oc(/C=C/c2ccccc2)nc1C#N | 2 | 13* | 1.6* | 5 | 1 | 18* | 1
CCCSc1nn2c(=O)c3ccccc3nc2s1 | 3 | 15* | -1 | 4 | 0 | 16* | 1
CCOc1ccc(C(=O)Nc2ccc3[nH]ncc3c2)cc1 | 2 | 16* | 0 | 5 | -2 | 15* | 1
Nc1ccccc1C(=O)NN=Cc1cccc([N+](=O)[O-])c1 | 4.3* | 25* | 0 | 3 | nt | 15* | 1
Cc1onc(-c2c(F)cccc2Cl)c1-c1ncc(-c2ccc(Cl)cc2)o1 | 0 | -3 | 0 | 1 | nt | nt | nt
CCOc1ccc(/C=N/N(C)c2ccccc2)cc1OC | 3 | 14* | -1 | 4 | 3 | 16* | 1
O=S(=O)([N-]c1nc2ccccc2nc1-[n+]1ccccc1)c1ccccc1 | 0 | 0 | -1 | -2 | 0 | nt | nt
O=[N+]([O-])c1ccc(NN=Cc2ccccc2O)nc1 | -4 | -1 | -2 | 1 | -3 | nt | nt
O=[N+]([O-])c1ccc(N2CCN(c3ccccc3O)CC2)c(Cl)c1 | -1 | 4 | -2 | -1 | -1 | nt | nt
Nc1[nH]c(C(=O)c2ccccc2)c(-c2ccc(F)cc2)c1C(=O)c1c[nH]c2ccccc12 | 0 | 3 | 0 | 4 | nt | nt | nt
O=C(N/N=C\c1cccc(Cl)c1)c1n[nH]c2c1CCCC2 | 3 | 14* | -1 | 2 | 1 | 11* | 1
